Experimental findings from PubChem BioAssay are described below.

For part of these data: Measured potencies and affinities stand elsewhere. The source made the active and inactive calls.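 How the source made its calls, unless noted: active means dose curve with midpoint inside tested range, moderate steepness, plateau gap beyond fit error, low compound glow and bead-link interference; inactive means the rest.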

The target in assay [1] is Cell division control protein 42 homolog (Homo sapiens) (UniProt P60953). Kind of assay: activated mutant Cdc42 GTP-binding inhibitors, dose response, biochemical, multiplex bead flow cytometry, Bodipy-FL-GTP (AID 1333;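 active means fitted half-maximal concentration within the tested dose range, moderate curve steepness, a statistically real signal drop, and little compound fluorescence or tag-binding interference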).
The target is the same in assay [2]. Put plainly: wildtype Cdc42 GTP-binding inhibitors, dose response, biochemical, multiplex bead flow cytometry, Bodipy-FL-GTP (AID 1334;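 active means fitted half-maximal concentration within the tested range, moderate curve steepness, significant signal drop, and little compound fluorescence or bead-linkage interference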). To be noted: bead-based flow cytometry, Bodipy-FL-GTP binding to GST-Cdc42; at 100 µM (top of the series) unless noted.
Assay [3] deals with GTPase HRas (Homo sapiens) (UniProt P01112). Put plainly: inhibitors of GTP binding to wildtype Ras, dose response, biochemical, multiplex bead flow cytometry (AID 1335;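 active means fitted half-maximal concentration within 10 nM to 100 µM, steepness 0.5 to 2, significant signal drop, low assay interference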). To be noted: bead-based flow cytometry, Bodipy-GTP binding to GST-Ras; at 100 µM (top of the series) unless noted.
The subject of assay [4] is Ras-related protein Rab-7a (dog), GTP binding. Put plainly: Rab7 GTP binding inhibitors, potency, dose response, biochemical, wildtype, multiplex bead flow cytometry (AID 1336; call rule not given here).
The target of assay [5] is Ras-related C3 botulinum toxin substrate 1 (Homo sapiens) (UniProt P63000). Kind of assay: wildtype Rac1 GTP binding inhibitors, dose response, biochemical, multiplex bead flow cytometry (AID 1340). The following applies: GST-Rac1 beads, Bodipy-FL-GTP binding; at 100 µM (top of the series) unless noted.
For assay [6], the target named is GTPase HRas (Homo sapiens) (UniProt P01112). Put plainly: activated Ras mutant GTP binding inhibitors, dose response, biochemical, multiplex bead flow cytometry (AID 1341;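 active means dose-response curve with midpoint inside the tested range, moderate steepness, significant amplitude and little compound fluorescence or bead-attachment interference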;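 further: GST-tagged constitutively activated Ras mutant immobilized on beads and multiplexed with other GTPases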).

GTPase HRas (Homo sapiens), sequence (P01112 whole entry, looked up): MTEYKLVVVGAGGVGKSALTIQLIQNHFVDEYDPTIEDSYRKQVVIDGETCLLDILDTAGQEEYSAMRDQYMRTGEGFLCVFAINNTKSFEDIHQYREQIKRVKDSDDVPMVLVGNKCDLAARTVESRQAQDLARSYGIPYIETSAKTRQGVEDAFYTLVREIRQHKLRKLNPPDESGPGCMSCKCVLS
Cell division control protein 42 homolog (Homo sapiens), sequence (P60953 whole entry, looked up): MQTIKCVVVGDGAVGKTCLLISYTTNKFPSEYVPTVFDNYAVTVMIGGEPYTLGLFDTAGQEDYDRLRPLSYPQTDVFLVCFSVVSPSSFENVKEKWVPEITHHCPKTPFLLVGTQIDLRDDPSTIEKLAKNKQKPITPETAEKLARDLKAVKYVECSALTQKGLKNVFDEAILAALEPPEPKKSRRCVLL

Regarding `COc1cccc2c(SCC(=O)N/N=C/c3ccc(O)c(O)c3)cc(C)nc12`, the outcome in assay [1], in assay [4] and in assay [6] was inactive. Moreover, the fluorescence, percent of control (lower = inhibition) in assay [2] came to 27.5%. In assay [3], this compound showed a GTP binding, percent of control of 60.2%. In assay [5], the GTP binding signal, raw median fluorescence (lower = inhibition) (MCF (arbitrary fluorescence units)) is 119.

On to `O=C(CCc1nc2ccccc2[nH]c1=O)OCC(=O)N1CCc2ccccc21`, for which the outcome in assay [1], in assay [4] and in assay [6] was inactive. For the same compound, the fluorescence, percent of control (lower = inhibition) in assay [2] amounted to 36.8%. In addition, the GTP binding, percent of control in assay [3] was determined as 82.6%. The same compound returned a GTP binding signal, raw median fluorescence (lower = inhibition) (MCF (arbitrary fluorescence units)) in assay [5] of 280.

For the compound `Cc1cccc(CSc2ncccc2C(=O)O)c1`, the compound was classed as inactive in assay [1], in assay [4] and in assay [6]. Besides, the fluorescence, percent of control (lower = inhibition) in assay [2] was found to be 69.2%. The compound also came in with a GTP binding, percent of control in assay [3] of 70.8%. Moreover, the GTP binding signal, raw median fluorescence (lower = inhibition) (MCF (arbitrary fluorescence units)) in assay [5] was 314.

Take `O=c1[nH]c(=O)c2nnc(N/N=C\c3ccc(O)cc3)nc2[nH]1`: the outcome in assay [1], in assay [4] and in assay [6] was inactive. Besides, in assay [2], the fluorescence, percent of control (lower = inhibition) came out at 32.2%. Further, the GTP binding, percent of control in assay [3] came out at 69.1%. The GTP binding signal, raw median fluorescence (lower = inhibition) (MCF (arbitrary fluorescence units)) in assay [5] turned out to be 147.

`Cn1c(=O)c2c(ncn2CC(O)CNc2cccc(Cl)c2)n(C)c1=O` (stereo not given): the compound was called inactive in assay [1], in assay [4] and in assay [6]. In addition, in assay [2], the fluorescence, percent of control (lower = inhibition) came out at 47.1%. Further, the GTP binding, percent of control in assay [3] is 101%. The compound also displayed a GTP binding signal, raw median fluorescence (lower = inhibition) (MCF (arbitrary fluorescence units)) in assay [5] of 363.

For `COc1cc(/C=N/Nc2nn3cnnc3c3ccccc23)ccc1O`, the result in assay [1], in assay [4] and in assay [6] was inactive. For the same compound, the fluorescence, percent of control (lower = inhibition) in assay [2] amounted to 50.3%. Further, the GTP binding, percent of control in assay [3] was determined as 122%. This compound also showed a GTP binding signal, raw median fluorescence (lower = inhibition) (MCF (arbitrary fluorescence units)) in assay [5] of 90.4.

As to `Cc1noc(/C=C/c2ccc(-c3ccccc3Cl)o2)c1[N+](=O)[O-]`, the outcome in assay [1], in assay [4] and in assay [6] was inactive. Further, in assay [2], the fluorescence, percent of control (lower = inhibition) came to 125%. Moreover, the GTP binding, percent of control in assay [3] turned out to be 171%. Also, the GTP binding signal, raw median fluorescence (lower = inhibition) (MCF (arbitrary fluorescence units)) in assay [5] came out at 199.

In the case of `COc1ccc(CC2(CO)CCN(S(=O)(=O)c3sccc3C)CC2)cc1`, the compound was called inactive in assay [1], in assay [4] and in assay [6]. The fluorescence, percent of control (lower = inhibition) in assay [2] amounted to 35.4%. In assay [3], this compound yielded a GTP binding, percent of control of 82.2%. Besides, the GTP binding signal, raw median fluorescence (lower = inhibition) (MCF (arbitrary fluorescence units)) in assay [5] stood at 273.

With `Cn1ncc(C(N)=O)c1NC(=S)NC(=O)c1ccc(Br)o1`, the compound was called inactive in assay [1], in assay [4] and in assay [6]. Besides, in assay [2], the fluorescence, percent of control (lower = inhibition) is 36.5%. In assay [3], this compound came in with a GTP binding, percent of control of 76.4%. The compound further came in with a GTP binding signal, raw median fluorescence (lower = inhibition) (MCF (arbitrary fluorescence units)) in assay [5] of 170.

On to `O=C(O)c1cccc(-n2cccc2/C=C2/NC(=O)N(c3ccc(Cl)cc3)C2=O)c1`, for which the compound was classed as inactive in assay [1], in assay [4] and in assay [6]. In addition, the fluorescence, percent of control (lower = inhibition) in assay [2] came to 22.7%. Also, the GTP binding, percent of control in assay [3] was 64.3%. The GTP binding signal, raw median fluorescence (lower = inhibition) (MCF (arbitrary fluorescence units)) in assay [5] amounted to 213.

Consider `O=C(C[n+]1cccc2ccccc21)c1ccc(NC(=O)c2ccccc2)cc1`, for which the compound was classed as inactive in assay [1], in assay [4] and in assay [6]. The fluorescence, percent of control (lower = inhibition) in assay [2] was 75.8%. This compound also had a GTP binding, percent of control in assay [3] of 123%. For the same compound, the GTP binding signal, raw median fluorescence (lower = inhibition) (MCF (arbitrary fluorescence units)) in assay [5] was determined as 332.

Consider `O=c1/c(=C/c2ccc(CNS(=O)(=O)c3ccccc3)o2)sc2n1CCN=2`, for which the compound was called inactive in assay [1], in assay [4] and in assay [6]. Moreover, the fluorescence, percent of control (lower = inhibition) in assay [2] amounted to 29%. The GTP binding, percent of control in assay [3] amounted to 63.2%. The same compound registered a GTP binding signal, raw median fluorescence (lower = inhibition) (MCF (arbitrary fluorescence units)) in assay [5] of 119.

Regarding `O=C(O)c1ccc(/C=N/NC(=O)c2cc(-c3ccc4c5c(cccc35)CC4)n[nH]2)cc1`, the compound was classed as inactive in assay [1], in assay [4] and in assay [6]. In addition, the fluorescence, percent of control (lower = inhibition) in assay [2] came to 28.2%. Besides, the GTP binding, percent of control in assay [3] is 71.2%. This compound returned a GTP binding signal, raw median fluorescence (lower = inhibition) (MCF (arbitrary fluorescence units)) in assay [5] of 151.

With `CCCn1cc(CN2CCCC(CNC(=O)c3ccc(F)cc3)C2)c(C)n1` (stereo not given), the result in assay [1], in assay [4] and in assay [6] was inactive. Further, the fluorescence, percent of control (lower = inhibition) in assay [2] came to 37.6%. The compound further came in with a GTP binding, percent of control in assay [3] of 85.7%. This compound came in with a GTP binding signal, raw median fluorescence (lower = inhibition) (MCF (arbitrary fluorescence units)) in assay [5] of 247.

With `O=S(=O)(Cc1ccc(Cl)cc1)c1ccccc1-c1nnc(-c2ccc(Cl)cc2)o1`, the outcome in assay [1], in assay [4] and in assay [6] was inactive. Also, the fluorescence, percent of control (lower = inhibition) in assay [2] came out at 84%. For the same compound, the GTP binding, percent of control in assay [3] is 160%. This compound also had a GTP binding signal, raw median fluorescence (lower = inhibition) (MCF (arbitrary fluorescence units)) in assay [5] of 172.
